Measured values from ChEMBL document CHEMBL4513216, “Probing the Open Global Health Chemical Diversity Library for Multistage-Active Starting Points for Next-Generation Antimalarials” (ACS Infect Dis, 2020).
The campaign covered roughly 68,000 compounds. About 2,700 (4%) showed an effect of 50% or more. The sample holds strong results, similar compounds and a random draw of the others, so the mix is not that of the screen.

Tested on: Plasmodium berghei
Test: Screen against P. berghei liver stage (PbLuc), transformed with Luciferase, at 2uM
Assay type: functional, HepG2
Conditions: tested at 2 uM

First: Cc1ccc(C(=O)N2Cc3c(CN4CCCCC4)nn(C)c3C2)cc1C
Second: COCC(=O)N1CCC2(CCN(Cc3ccc(C)cc3)CC2)CC1
The INHIBITION of the first is lower: -15.95% for the first, -4.2% for the second.

Compared with Cc1cc(C)c2c(N(C)CC3CCOC3)ncnc2n1 (stereo not given), Cc1cc(C)c2c(N(C)CC3COCCO3)ncnc2n1 (stereo not given) is higher in INHIBITION: 27.73% for the first, 55.7% for the second.

First: CN(CC1COCCO1)c1ncnc2cc(F)ccc12 (stereo not given)
Second: CN(C)C(=O)CO[C@H]1CN(Cc2ccc(F)cc2)[C@@H]2CCCO[C@H]12
The INHIBITION of the first is higher: 22.62% for the first, -84.27% for the second.

Compared with Cn1c(Cn2cccn2)nnc1C1CCN(Cc2ccccc2Cl)CC1, Cn1cnnc1CNC(=O)C1CCCN(Cc2ccccc2)C1 (stereo not given) is lower in INHIBITION: 15.75% for the first, 6.33% for the second.

First: N[C@H]1c2ccccc2C[C@@H]1NC(=O)C1CCN(Cc2ccco2)CC1
Second: COc1ccc(C(=O)C2CCCN(CCc3ccccc3)C2)c(OC)c1 (stereo not given)
The INHIBITION of the first is higher: 22.88% for the first, -18.81% for the second.

Going from CN(C)C(=O)CO[C@H]1CN(Cc2ccccc2)[C@@H]2CCCO[C@H]12 to CN(C)C(=O)CO[C@@H]1CN(Cc2ccccc2)[C@@H]2CCCO[C@@H]21, the INHIBITION rises from 45.56% to 52.66%.

Compared with CCNC(=O)NC1CN(Cc2ccncc2Cl)C[C@@H]1OC (stereo not given in full), COc1ncccc1CN1CC[C@@]2(O)CCN(C(=O)C3CCC3)C[C@H]2C1 is higher in INHIBITION: -0.98% for the first, 27.85% for the second.

Going from COCC1c2c(cnn2CC2CC2)CCN1Cc1ccc(OC)cc1 (stereo not given) to CCOc1cc(CN(C)Cc2ccccc2)ccc1OC(F)F, the INHIBITION falls from -4.92% to -5.59%.

Compared with Cc1nc(COC[C@@H]2CC[C@H]3[C@H](CCN3c3ncccn3)O2)cs1, c1cnc(N2CC3(CCN(Cc4cccnc4)C3)C2)nc1 is higher in INHIBITION: -8.23% for the first, 52.91% for the second.

Compared with CCOc1cc(CN(C)CCC(=O)OC)ccc1OC(F)F, CCOc1cc(CN(C)CC(=O)O)ccc1OC(F)F is higher in INHIBITION: 14.96% for the first, 78.96% for the second.

First: CCN(Cc1nonc1C)C(=O)c1cc(C(F)(F)F)nn1C
Second: COCC(=O)N1CCC2(CC1)C(=O)N(Cc1cccnc1)CCN2C
The INHIBITION of the first is lower: -12.5% for the first, 33.3% for the second.

Going from COCC(=O)N1CC[C@]2(O)CCN(Cc3ccsc3)C[C@@H]2C1 to COCC(=O)N1CC[C@]2(O)CCN(Cc3cccnc3OC)C[C@@H]2C1, the INHIBITION rises from 19.49% to 56.49%.

Going from c1cnc(N2CCC3(CCN(Cc4cccnc4)CC3)CC2)nc1 to Cc1cnc(N2CC3(CCN(Cc4cccnc4)C3)C2)nc1, the INHIBITION falls from 45.82% to 9.53%.

Compared with COCC(=O)N1CCC2(CCN(Cc3cccnc3)C2)CC1, O=C(C1CCCO1)N1CCC2(CC1)COCCN(Cc1cccnc1)C2 (stereo not given) is higher in INHIBITION: 51.81% for the first, 55.49% for the second.

Going from O=C([C@@H]1CCCO1)N1CCOCC2(CCN(Cc3cccnc3)C2)C1 (stereo not given in full) to O=C(C1CCCO1)N1CCC2(CC1)COCCN(Cc1ccncc1)C2 (stereo not given), the INHIBITION falls from -31.3% to -66.98%.
